Bioassay records from PubChem.
Calb FLC = C. albicans growth inhibition with fluconazole, primary screen, CaCi-2 strain, Alamar Blue fluorescence. C. albicans CaCi-2 (fluconazole-resistant clinical isolate) + fluconazole, 48 h. growth inhibition, % (concentration not given with the values). 300,000 tested, 0.57% active;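 active means growth inhibition above about 58% in most replicates, limit read from the data, passing the limit was not always enough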;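 further: all wells also contain fluconazole at 8 µg/ml as a sub-toxic cotreatment; 0% = median of DMSO wells and 100% = median of geldanamycin control wells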
NadD block = inhibitors of S. aureus NadD, primary screen, biochemical, colorimetric, uHTS; 360,000 tested, 0.78% active; inhibition, % at 20 µM; purified NadD enzyme, colorimetric absorbance read-out; Nicotinate-nucleotide adenylyltransferase NadD (Staphylococcus aureus N315); in the data active means inhibition above about 26%
FAS TE block = FAS thioesterase domain inhibitors, primary screen, biochemical, fluorescence intensity, uHTS; AID 602261, 2012; inhibition, % at 15 µM; recombinant FAS-TE, OMFH fluorogenic substrate, fluorescence endpoint; 360,000 tested, 0.67% active; Fatty acid synthase (Homo sapiens), P49327;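 active means compounds whose normalised, plate-corrected inhibition of enzyme fluorescence in the single-dose primary screen is 50% or more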;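 further: 0% = DMSO with enzyme and 100% = substrate without enzyme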
SUMO Mot1 rescue = yeast Mot1-301 growth rescue at high temperature, primary screen, SUMOylation pathway inhibitor project, S. cerevisiae, ATP luminescence, 38.5C; S. cerevisiae Mot1-301 growth rescue; percent above DMSO median, 100 means doubled; growth rescue, % at 18.8 µM; 320,000 tested, 1% active;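 active means every valid replicate shows activation above 250% relative to neutral control wells; inactive means the rest, any valid replicate at or below 250%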;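 further: OY570 slx delta 5 strain wells were the positive control but not used for scaling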
ATG4B inh = ATG4B protease inhibitors, primary screen, biochemical, fluorescence, uHTS; Cysteine protease ATG4B (Homo sapiens), Q9Y4P1; ATG4B cleavage of LC3-PLA2, NBD-HPC fluorescence, 1 h; inhibition, % at 8.33 µM; 340,000 tested, 0.51% active; AID 504462, 2011; in the data active means inhibition above about 40%
Target sequence (Q9Y4P1 whole entry, looked up): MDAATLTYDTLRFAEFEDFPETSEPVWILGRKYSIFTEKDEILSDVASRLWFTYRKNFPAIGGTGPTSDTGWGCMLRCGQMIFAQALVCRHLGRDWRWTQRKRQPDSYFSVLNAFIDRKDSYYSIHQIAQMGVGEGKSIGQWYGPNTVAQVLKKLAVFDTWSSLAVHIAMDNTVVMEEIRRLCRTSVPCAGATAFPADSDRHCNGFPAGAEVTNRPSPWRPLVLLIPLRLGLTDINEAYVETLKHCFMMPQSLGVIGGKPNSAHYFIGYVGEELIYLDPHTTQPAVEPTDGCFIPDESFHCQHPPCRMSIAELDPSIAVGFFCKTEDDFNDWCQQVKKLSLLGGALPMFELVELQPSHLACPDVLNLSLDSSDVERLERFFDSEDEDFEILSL
Mot1 SUMO dose = growth restoration of Mot1-301 yeast on galactose, dose response, SUMO pathway inhibitor project, whole organism, S. cerevisiae, ATP luminescence, cherry-picked samples | shares compounds with SUMO Mot1 rescue | S. cerevisiae Mot1-301 galactose growth, 24 h; -100 = growth of slx-deleted rescue strain | growth activity, percent, % at 42 µM | 2,300 tested, under 10 active | AID 493004, 2010;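 active means Signal drops as the depositor expects, and the fitted half-maximal dose is no more than ten times the top valid tested dose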;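 further: more negative values mean stronger growth rescue toward the control strain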
Numbers without * were called inactive; ! = not confirmed by another sample. Sampled rows, rich in hits. Any-hit rate of the full collection: about 3.1%.

How did COc1ccc(/C=C(\C#N)C(=O)c2cccn2C)cc1 do in these assays?
Calb FLC: 0.3; NadD block: -3.1; FAS TE block: -3.5; SUMO Mot1 rescue: 396.1*; ATG4B inh: -2.9; Mot1 SUMO dose: 0.0

How did C[C@H](CO)N1C[C@H](C)[C@@H](CN(C)C(=O)c2ccc3ccn(C)c3c2)OCc2cn(nn2)CCCC1=O do in these assays?
NadD block: -2.0; FAS TE block: -6.3

Results for COc1ccc2c(c1)[C@H]1[C@H](CO2)[C@H](c2ccccc2)[C@]2(C)C(=O)Nc3ccc(C)cc3C(=O)N12 ?
NadD block: 10.1; FAS TE block: 44.1; SUMO Mot1 rescue: 598.4*; ATG4B inh: 6.0; Mot1 SUMO dose: -0.8

What do the screens show for `Cc1cc(OCC(=O)NCC2CCC(C(=O)O)CC2)c2c(C)c(C)c(=O)oc2c1` (configuration not stated)?
Calb FLC: -9.3; NadD block: -1.8; FAS TE block: -5.7; SUMO Mot1 rescue: 358.5*; ATG4B inh: -13.8; Mot1 SUMO dose: 0.6

Results for COc1ccc(/C=C2\Sc3ccc(C(=O)N4CCc5ccccc5C4)cc3N(C)C2=O)cc1 ?
Calb FLC: 19.0

Results for CC(C)(C)C(=O)CSc1nc(N)cc(=O)[nH]1 ?
Calb FLC: -5.8; NadD block: -5.3; FAS TE block: -5.0; SUMO Mot1 rescue: -0.9; ATG4B inh: -0.5

What do the screens show for `O=C(COC(=O)c1ccccc1SCC(=O)N1CCCC1)NC1CCCCC1`?
Calb FLC: 0.9; NadD block: -1.1; FAS TE block: -3.7; SUMO Mot1 rescue: 792.0*; ATG4B inh: -5.4; Mot1 SUMO dose: 0.2

How did CCN=C1S/C(=C/c2ccc(-c3ccc(F)cc3)o2)C(=O)N1CC do in these assays?
Calb FLC: 1.4; NadD block: 0.2; FAS TE block: 9.0; SUMO Mot1 rescue: 955.6*; ATG4B inh: -4.2; Mot1 SUMO dose: -0.6

How did CCC(C)N(C(=O)c1csnn1)C(C(=O)NC1CCCC1)c1c(F)cccc1Cl (configuration not stated) do in these assays?
Calb FLC: -3.2; NadD block: -5.0; FAS TE block: 1.4; SUMO Mot1 rescue: 1.0; ATG4B inh: 2.5

How did CCOC(=O)CNC(=O)c1cccs1 do in these assays?
Calb FLC: -3.6; NadD block: -2.7; FAS TE block: -7.1; SUMO Mot1 rescue: 18.4; ATG4B inh: -4.2

What do the screens show for `Cc1nc(CC(=O)N/N=C/c2ccc(OCC(=O)O)cc2)cs1`?
Calb FLC: -1.3; NadD block: 2.1; FAS TE block: -5.1; SUMO Mot1 rescue: 571.3*; ATG4B inh: 11.6; Mot1 SUMO dose: -0.4

How did Cc1nc2ccccc2c(=O)n1CC(=O)N1CCOCC1 do in these assays?
Calb FLC: 4.4; NadD block: 1.7; FAS TE block: -3.4; SUMO Mot1 rescue: 686.7*; ATG4B inh: -6.3; Mot1 SUMO dose: 1.1

What do the screens show for `Cc1nc(N)nc(N)c1-c1ccc(Cl)c(Cl)c1`?
NadD block: -3.7; FAS TE block: -2.2; ATG4B inh: 1.5

What do the screens show for `Cc1ccc(C(=O)Nc2ncc(C)s2)o1`?
Calb FLC: -1.7; NadD block: 1.7; FAS TE block: -8.8; SUMO Mot1 rescue: -11.9; ATG4B inh: -3.6

How did CCCCCCCCCCOC(=O)Cn1c(COc2ccccc2OC)[n+](C)c2ccccc21 do in these assays?
Calb FLC: -12.4; NadD block: 11.7; FAS TE block: -28.5; SUMO Mot1 rescue: 835.5*; ATG4B inh: 23.3; Mot1 SUMO dose: 0.4

Results for Cc1ccccc1CS(=O)(=O)Cc1ccc(C(=O)NCCc2ccccc2)o1 ?
Calb FLC: -1.6; NadD block: 2.5; FAS TE block: 1.0; SUMO Mot1 rescue: -6.1; ATG4B inh: 5.7

What do the screens show for `O=C(c1cc(N2C(=O)C3C4CCC(C4)C3C2=O)ccc1Cl)N1CCCCCC1` (configuration not stated)?
Calb FLC: -13.2; NadD block: -1.0; FAS TE block: -6.0; SUMO Mot1 rescue: 361.0*; ATG4B inh: -7.4; Mot1 SUMO dose: 0.6

How did O=C(NCc1cccnc1)c1cc(C2CCCCN2C(=O)OCc2ccccc2)on1 (configuration not stated) do in these assays?
NadD block: -1.1; FAS TE block: -3.5

What do the screens show for `CCCCc1ccc(NC(=S)NCc2cccs2)cc1`?
Calb FLC: -26.1; NadD block: 0.5; FAS TE block: 21.9; SUMO Mot1 rescue: 572.8*; ATG4B inh: 24.7; Mot1 SUMO dose: -1.1

How did COC(=O)c1cc(NC(=O)CN(C)C2CCS(=O)(=O)C2)cc(C(=O)OC)c1 (configuration not stated) do in these assays?
NadD block: -1.2; FAS TE block: -5.1; SUMO Mot1 rescue: -7.7; ATG4B inh: 7.6

How did N#Cc1ccc(/C=C/C(=O)c2ccco2)cc1 do in these assays?
Calb FLC: 1.2; NadD block: 3.1; FAS TE block: -2.6; SUMO Mot1 rescue: 718.4*; ATG4B inh: -2.8; Mot1 SUMO dose: -0.9

What do the screens show for `CN(C)C(=O)CSc1nc2ccc(N3C(=O)c4ccccc4C3=O)cc2s1`?
Calb FLC: -4.3; NadD block: -6.9; FAS TE block: -8.7; SUMO Mot1 rescue: 561.8*; ATG4B inh: 2.4; Mot1 SUMO dose: 0.2

What do the screens show for `O=C(c1ccc(=O)[nH]c1)N1CCN(S(=O)(=O)c2ccc3ccccc3c2)CC1`?
NadD block: 2.0; FAS TE block: -4.2; SUMO Mot1 rescue: -16.0; ATG4B inh: -9.0

What do the screens show for `COc1ccc(-c2cccc(C3CC=CC4C3C(=O)N(Cc3ccccc3)C4c3cc(C)ccc3F)c2)cc1` (configuration not stated)?
Calb FLC: -13.2

What do the screens show for `N#CC(CC(=O)c1ccc(F)cc1)c1ccc2c(c1)OCO2` (configuration not stated)?
Calb FLC: -23.4; NadD block: -8.7; FAS TE block: 6.9; SUMO Mot1 rescue: 420.4*; ATG4B inh: 2.8; Mot1 SUMO dose: -0.2
